Target: T1, NL_v2_PPR11 (Artificial Sequence)
T1 chain: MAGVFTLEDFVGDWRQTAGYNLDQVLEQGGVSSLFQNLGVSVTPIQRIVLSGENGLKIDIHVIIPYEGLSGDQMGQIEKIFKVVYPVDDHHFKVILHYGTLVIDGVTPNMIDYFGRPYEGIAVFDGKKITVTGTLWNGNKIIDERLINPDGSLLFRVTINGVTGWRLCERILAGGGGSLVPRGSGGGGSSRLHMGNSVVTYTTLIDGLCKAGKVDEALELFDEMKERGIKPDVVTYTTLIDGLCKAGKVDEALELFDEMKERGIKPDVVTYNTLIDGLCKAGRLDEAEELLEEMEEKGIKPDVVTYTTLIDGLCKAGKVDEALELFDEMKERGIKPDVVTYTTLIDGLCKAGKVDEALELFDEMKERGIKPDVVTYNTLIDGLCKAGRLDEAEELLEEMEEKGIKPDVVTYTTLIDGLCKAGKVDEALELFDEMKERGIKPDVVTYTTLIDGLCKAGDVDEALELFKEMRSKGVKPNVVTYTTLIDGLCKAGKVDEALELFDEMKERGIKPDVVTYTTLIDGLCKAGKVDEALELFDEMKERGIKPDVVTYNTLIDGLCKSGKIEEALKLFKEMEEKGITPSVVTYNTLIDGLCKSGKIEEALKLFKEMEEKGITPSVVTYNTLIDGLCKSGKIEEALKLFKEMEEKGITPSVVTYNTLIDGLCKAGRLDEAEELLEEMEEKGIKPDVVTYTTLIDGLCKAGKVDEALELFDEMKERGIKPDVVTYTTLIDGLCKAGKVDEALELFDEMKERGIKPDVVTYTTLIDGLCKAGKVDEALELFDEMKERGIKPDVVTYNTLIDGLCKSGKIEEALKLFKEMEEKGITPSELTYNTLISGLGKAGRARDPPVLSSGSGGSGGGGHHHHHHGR
Assay: RPB-ELISA
Settings: tags: N-terminal luciferase, C-terminal 6xHis; label: 5'-biotin; ssRNA
Experimental: RNA probes consisting of a designed 30-base sequence containing 18 bases of the target sequence and modified by biotinylation at the 5′ end (RNA_1, RNA_2, RNA_3, RNA_4, and RNA_5, SEQ ID NOS: 61 to 65) were synthesized (Grainer). To a streptavidin-coated plate (Thermo fisher), the 5′-end biotinylated RNA probes were added, reaction was allowed at room temperature for 30 minutes, and the plate was washed with a lysis buffer (20 mM Tris-HCl, pH 7.6, 150 mM NaCl, 5 mM MgCl₂, 0.5% NP-40, 1 mM DTT, 0.1% BSA). For background measurement, wells to which RNA was not added, but 100 μL of the lysis buffer, 1 μL of 100 mM DTT, and 1 μL of 40 unit/4 RNase inhibitor (Takara, 2313A) were added were also prepared. Then, 200 μL of a blocking buffer (20 mM Tris-HCl, pH 7.6, 150 mM NaCl, 5 mM MgCl₂, 0.5% NP-40, 1 mM DTT, 1% BSA) was added, and the plate surface was blocked at room temperature for 30 minutes. Then, 100 μL of E. coli lysate containing luciferase-fused PPR protein having a luminescence level of 1.5×10⁸ LU/μL was added to each well, and the binding reaction was allowed at room temperature for 30 minutes. The well was washed 5 times with 200 μL of a washing buffer (20 mM Tris-HCl, pH 7.6, 150 mM NaCl, 5 mM MgCl₂, 0.5% NP-40, 1 mM DTT). […] The background (luminescence signal value obtained with adding the PPR protein and without adding RNA) was subtracted from the luminescences of the samples to which a solution containing each RNA and PPR protein was added, and the obtained values were used as the binding powers between the PPR protein and RNA.
By using the v2 motif, PPR proteins for 23 kinds of target sequences (T_1 to T_3, and T_5 to T_24, SEQ ID NOS: […]) were prepared (NL_v2_PPR1 to 3, and NL_v2_PPR5 to 24, SEQ ID NOS: 56 to 58 and 70 to 88), and RPB-ELISA was used to analyze bindings of all the combinations. The experimental method was the same as that used in Example 3.

**Q.** GGUUAGAGAUACAGUGUG was tested. Which binding signal did it give?
**A.** 20.4 log2 luminescence

— patent US20220289795, “EFFICIENT METHOD FOR PREPARING PPR PROTEIN AND USE OF THE SAME” (EditForce, Inc., published 2022)
